Assay results: PubChem BioAssay (EPA / NIEHS)
Inconclusive results are not listed. The source made the active and inactive calls. How the source made its calls, unless noted: active means hit-call score of the fitted dose curve at least 0.9, where 1 is the maximum; inactive means score below 0.9.

Key:
[1] = ATG_NFI_CIS: Attagene CIS-FACTORIAL HepG2 Assay for human Nuclear Factor I (NFI) (AID 2282989); details: HepG2 cis-regulatory reporter, NFI response element transcription; actives raise or lower the signal
Outline: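 Transient MRTU transfection of HepG2 → 24 h chemical dosing → total RNA, oligo(dT) RT → PCR, 6-FAM primer extension, HpaI cut → capillary electrophoresis. Endpoint fitted bidirectionally relative to DMSO.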

[2] = biological target: Myc proto-oncogene protein (Homo sapiens) (UniProt P01106); assay: ATG_Myc_CIS: Attagene CIS-FACTORIAL HepG2 Assay for human Myelocytomatosis (Myc) Proto-Oncogene Transcription Factor (AID 2282990); details: HepG2, Attagene cis-reporter transcription factor activity; actives raise or lower the signal
Outline: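 Cells of the HepG2 human liver line bear multiple cis-driven reporter transcription units. Reporter mRNA after 24 h exposure is reverse-transcribed, amplified, labelled and resolved by capillary electrophoresis, with gain- or loss-of-signal fitting relative to DMSO.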

[3] = ATG_NF_kB_CIS: Attagene CIS-FACTORIAL HepG2 Assay for human Nuclear Factor Kappa B (NF-kB) (AID 2282991); details: HepG2 Attagene cis-factorial NF-kB reporter mRNA; actives raise or lower the signal
Outline: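 HepG2 cells transiently transfected with multiplexed cis-element reporter units measuring endogenous transcription factor activity; reporter mRNA read 24 h after dosing by RT-PCR, fluorescent labelling, HpaI digestion and capillary electrophoresis. Bidirectional fit against DMSO baseline.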

[4] = ATG_NRF2_ARE_CIS: Attagene CIS-FACTORIAL HepG2 Assay for human Nuclear Factor Erythroid 2 Related Factor 2 (NFR2) response to Antioxidant Response Elements (ARE) (AID 2282992); details: HepG2 Attagene ARE/NRF2 reporter, transcription factor activity; actives raise or lower the signal;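 on AC50: reporter mRNA level measured by RT-PCR and capillary electrophoresis fluorescence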
Outline: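 Endogenous transcription factor activity in human liver HepG2 cells is tracked via a cis-element-driven reporter within a multiplexed set. mRNA induction is read by RT-PCR and capillary electrophoresis after 24 h, with DMSO as baseline.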

[5] = ATG_Oct_MLP_CIS: Attagene CIS-FACTORIAL HepG2 Assay for human Octamer-Binding Transcription Factor (Oct) (AID 2282993); details: HepG2 Attagene cis-factorial Oct reporter, mRNA; actives raise or lower the signal
Outline: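 Transient MRTU transfection of HepG2 → 24 h compound treatment → RNA isolation, reverse transcription, PCR → 6-FAM primer extension, HpaI digest → capillary electrophoresis. Activity fitted both directions against DMSO.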

[6] = biological target: Cellular tumor antigen p53 (Homo sapiens) (UniProt P04637); assay: ATG_p53_CIS: Attagene CIS-FACTORIAL HepG2 Assay for human p53 Transcription Factor (AID 2282994); details: HepG2 p53 cis-element reporter, Attagene mRNA; actives raise or lower the signal
Outline: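 Steps: transfect HepG2 with multiplexed cis reporter constructs; dose chemicals 24 h; extract RNA, reverse-transcribe, PCR-amplify reporter sequences; FAM-label, HpaI-digest, resolve fragments by CE. Activity fitted both directions relative to DMSO.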

[7] = biological target: Peroxisome proliferator-activated receptor gamma (Homo sapiens) (UniProt P37231); assay: ATG_PPARg_TRANS: Attagene TRANS-FACTORIAL HepG2 Assay for human Peroxisome Proliferator-activated Receptor-gamma (PPARg) (AID 2283007; active means hit-call score of the fitted dose curve at least 0.9, where 1 is the maximum)
Outline: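 HepG2 cells transiently transfected with multiplexed GAL4-UAS reporter units and exogenous chimeric NR-Gal4 proteins; reporter mRNA quantified after 24 h compound exposure by RT-PCR, fluorescent labelling, HpaI digestion and capillary electrophoresis; gain-of-signal fitted versus DMSO baseline.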

[8] = biological target: Nuclear receptor subfamily 1 group I member 2 (Homo sapiens) (UniProt O75469); assay: ATG_PXR_TRANS: Attagene TRANS-FACTORIAL HepG2 Assay for human Pregnane X Receptor (PXR) (AID 2283008; active means hit-call score of the fitted dose curve at least 0.9, where 1 is the maximum)
Outline: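 HepG2 transfected (FuGene 6) with GAL4-UAS reporter units + PXR-Gal4 chimera; dosed 24 h. Total RNA → oligo(dT) RT → PCR → 6-FAM primer extension → HpaI cut → CE. Gain-of-signal vs DMSO.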

[9] = biological target: human Retinoic Acid Receptor gamma (RARg), RARG (gene 5916) (UniProt P13631); assay: ATG_RARg_TRANS: Attagene TRANS-FACTORIAL HepG2 Assay for human Retinoic Acid Receptor gamma (RARg) (AID 2283009; active means hit-call score of the fitted dose curve at least 0.9, where 1 is the maximum)
Outline: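 Readout: reporter transcript levels via RT-PCR, 6-FAM primer-extension labelling, HpaI digestion and capillary electrophoresis. Cells: HepG2 carrying transfected RARg-GAL4 chimera plus UAS reporter set. Dosing 24 h; DMSO negative control.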

[10] = biological target: human Peroxisome Proliferator-activated Receptor delta (PPARd), PPARD (gene 5467) (UniProt Q03181); assay: ATG_PPARd_TRANS: Attagene TRANS-FACTORIAL HepG2 Assay for human Peroxisome Proliferator-activated Receptor delta (PPARd) (AID 2283002; active means hit-call score of the fitted dose curve at least 0.9, where 1 is the maximum)
Outline: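 Cell-based TRANS reporter: HepG2, transient MRTU transfection, 24 h exposure. Readout = reporter mRNA (RT-PCR/CE, 6-FAM). Gain-of-signal fit vs DMSO control.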

[11] = biological target: human Retinoic Acid Receptor beta (RARb), RARB (gene 5915) (UniProt P10826); assay: ATG_RARb_TRANS: Attagene TRANS-FACTORIAL HepG2 Assay for human Retinoic Acid Receptor beta (AID 2283004; active means hit-call score of the fitted dose curve at least 0.9, where 1 is the maximum)
Outline: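 Fluorescent capillary-electrophoresis detection of GAL4-UAS reporter mRNA defines the endpoint, with induction over DMSO-treated wells scored as activity. Transiently transfected human hepatoma HepG2 cells expressing exogenous NR–Gal4 proteins are exposed to test chemicals for 24 h.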

[12] = biological target: human RAR-related Orphan Receptor beta (RORb), RORB (gene 6096) (UniProt Q92753); assay: ATG_RORb_TRANS: Attagene TRANS-FACTORIAL HepG2 Assay for human RAR-related Orphan Receptor beta (RORb) (AID 2283010; active means hit-call score of the fitted dose curve at least 0.9, where 1 is the maximum)
Outline: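 HepG2, transient MRTU transfection (GAL4-UAS reporters, exogenous NR-Gal4 chimeras); 24 h compound exposure; total RNA → RT-PCR → 6-FAM primer extension → HpaI digest → CE fluorescence. Positive direction vs DMSO baseline.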

[13] = biological target: human Peroxisome Proliferator-activated Receptor alpha (PPARa), PPARA (gene 5465) (UniProt Q07869); assay: ATG_PPARa_TRANS: Attagene TRANS-FACTORIAL HepG2 Assay for human Peroxisome Proliferator-activated Receptor alpha (PPARa) (AID 2283001; active means hit-call score of the fitted dose curve at least 0.9, where 1 is the maximum)
Outline: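 Transfected HepG2 cells treated with test chemical for 24 h. RNA isolated, reverse-transcribed with oligo(dT), PCR-amplified, FAM-labelled and HpaI-digested. Fragments sized by capillary electrophoresis; gain-of-signal fit relative to DMSO.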

[14] = biological target: Retinoic acid receptor alpha (Homo sapiens) (UniProt P10276); assay: ATG_RARa_TRANS: Attagene TRANS-FACTORIAL HepG2 Assay for human Retinoic Acid Receptor alpha (RARa) (AID 2283005; active means hit-call score of the fitted dose curve at least 0.9, where 1 is the maximum)
Outline: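 Reporter transcripts, measured by RT-PCR with fluorescent labeling and capillary electrophoresis after 24 h dosing, reflect activity of an exogenous human RARa–GAL4 fusion in transiently transfected HepG2. Fitted for increase relative to DMSO.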

[15] = BSK_3C_TissueFactor: BioMAP Diversity Plus: 3C Assay for Tissue Factor Biomarker Activity (AID 2282997); details: BioMAP 3C HUVEC, tissue factor biomarker readout; actives raise or lower the signal
Outline: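 In this endothelial system, HUVEC are treated for 24 h and Tissue Factor is assessed by ELISA, normalised to DMSO.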

[16] = BSK_3C_uPAR: BioMAP Diversity Plus: 3C Assay for Urokinase-type plasminogen activator receptor (uPAR) Biomarker Activity (AID 2282998); details: BioMAP 3C HUVEC, uPAR biomarker ELISA; actives raise or lower the signal
Outline: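 ELISA readout of uPAR on human vascular endothelium (umbilical vein primary cells), taken 24 h after chemical dosing. Increases and decreases are both fitted relative to DMSO vehicle.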

[17] = BSK_3C_VCAM1: BioMAP Diversity Plus: 3C Assay for Vascular cell adhesion molecule 1 (VCAM1) Biomarker Activity (AID 2282999); details: BioMAP 3C HUVEC, VCAM1 ELISA, cytokine-stimulated; actives raise or lower the signal
Outline: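 Activity fitted in both directions relative to DMSO, with ELISA measurement of the surface marker on primary HUVEC (3C) at 24 h post-treatment; parallel SRB staining (0.1% SRB, TCA-fixed, 560 nm) flagged overt cytotoxicity.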

[18] = BSK_4H_Eotaxin3: BioMAP Diversity Plus: 4H Assay for Eotaxin 3 Biomarker Activity (AID 2283000); details: primary human endothelial cells (HUVEC); actives raise or lower the signal;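 further: CCL26 protein level quantified by ELISA in parallel with SRB cytotoxicity check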
Outline: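 ELISA quantitation of CCL26 (Eotaxin-3) protein from chemically dosed human vascular endothelial cells at 24 h; increases and decreases both scored relative to DMSO-treated baseline.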

[19] = read-out: Intercellular Adhesion Molecule 1 (ICAM1), ICAM1 (gene 3383); assay: BSK_3C_ICAM1: BioMAP Diversity Plus: 3C Assay for Intercellular Adhesion Molecule 1 (ICAM1) Biomarker Activity (AID 2283003); details: primary human endothelial cells (HUVEC); actives raise or lower the signal
Outline: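 ELISA read-out of ICAM-1; HUVEC (primary human), 3C system, 24 h post-dosing; bidirectional fit vs DMSO baseline.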

[20] = BSK_3C_Proliferation: Cell Proliferation Assessment in the BioMAP Diversity Plus: 3C Assay (AID 2283006); details: primary human endothelial cells (HUVEC)
Outline: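 HUVEC, sub-confluent; 48 h chemical exposure; 10% TCA fix, 0.1% SRB stain, A560 total protein. Gain or loss of signal fitted both directions vs DMSO control.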

Measured: AC50

Sequence of Nuclear receptor subfamily 1 group I member 2 (Homo sapiens) (O75469 whole entry, looked up, the tested form may be a part): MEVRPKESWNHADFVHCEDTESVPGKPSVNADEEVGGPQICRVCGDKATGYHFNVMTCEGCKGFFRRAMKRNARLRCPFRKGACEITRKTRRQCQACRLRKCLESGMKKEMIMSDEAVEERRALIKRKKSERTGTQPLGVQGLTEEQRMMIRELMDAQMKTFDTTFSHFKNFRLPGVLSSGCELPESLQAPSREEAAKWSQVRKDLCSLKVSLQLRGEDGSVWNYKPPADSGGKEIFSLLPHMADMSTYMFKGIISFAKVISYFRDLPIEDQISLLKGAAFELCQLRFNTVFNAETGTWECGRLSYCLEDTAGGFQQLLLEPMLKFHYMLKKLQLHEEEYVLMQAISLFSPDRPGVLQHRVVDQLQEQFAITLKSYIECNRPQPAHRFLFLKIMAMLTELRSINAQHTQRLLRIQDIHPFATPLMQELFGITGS
Sequence of human Retinoic Acid Receptor beta (RARb), RARB (gene 5915) (P10826 whole entry, looked up, the tested form may be a part): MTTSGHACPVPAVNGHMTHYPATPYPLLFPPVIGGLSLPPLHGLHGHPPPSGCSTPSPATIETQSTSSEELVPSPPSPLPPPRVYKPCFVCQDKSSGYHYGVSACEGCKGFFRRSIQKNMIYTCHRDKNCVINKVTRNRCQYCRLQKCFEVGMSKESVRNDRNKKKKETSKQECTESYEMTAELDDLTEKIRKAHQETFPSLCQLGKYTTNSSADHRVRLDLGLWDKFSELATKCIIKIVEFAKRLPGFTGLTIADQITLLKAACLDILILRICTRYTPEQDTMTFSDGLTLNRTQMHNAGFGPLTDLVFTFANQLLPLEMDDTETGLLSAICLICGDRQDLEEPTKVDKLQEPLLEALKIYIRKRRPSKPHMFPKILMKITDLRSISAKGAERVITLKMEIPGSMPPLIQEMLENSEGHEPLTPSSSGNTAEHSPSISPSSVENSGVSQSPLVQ
Sequence of Peroxisome proliferator-activated receptor gamma (Homo sapiens) (P37231 whole entry, looked up, the tested form may be a part): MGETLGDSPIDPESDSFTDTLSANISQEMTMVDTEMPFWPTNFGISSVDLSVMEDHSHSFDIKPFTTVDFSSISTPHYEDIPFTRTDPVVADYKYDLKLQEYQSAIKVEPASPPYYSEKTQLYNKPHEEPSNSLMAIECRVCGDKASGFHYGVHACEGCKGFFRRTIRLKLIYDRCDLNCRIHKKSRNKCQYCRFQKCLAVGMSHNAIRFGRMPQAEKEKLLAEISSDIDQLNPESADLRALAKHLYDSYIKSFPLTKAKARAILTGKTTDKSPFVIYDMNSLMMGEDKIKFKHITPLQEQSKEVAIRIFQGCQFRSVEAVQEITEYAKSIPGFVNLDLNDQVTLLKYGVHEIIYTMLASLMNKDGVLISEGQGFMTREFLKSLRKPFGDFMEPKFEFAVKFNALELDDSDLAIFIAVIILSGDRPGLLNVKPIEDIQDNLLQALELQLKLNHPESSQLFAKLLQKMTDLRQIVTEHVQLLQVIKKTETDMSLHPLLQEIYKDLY
Sequence of human Peroxisome Proliferator-activated Receptor alpha (PPARa), PPARA (gene 5465) (Q07869 whole entry, looked up, the tested form may be a part): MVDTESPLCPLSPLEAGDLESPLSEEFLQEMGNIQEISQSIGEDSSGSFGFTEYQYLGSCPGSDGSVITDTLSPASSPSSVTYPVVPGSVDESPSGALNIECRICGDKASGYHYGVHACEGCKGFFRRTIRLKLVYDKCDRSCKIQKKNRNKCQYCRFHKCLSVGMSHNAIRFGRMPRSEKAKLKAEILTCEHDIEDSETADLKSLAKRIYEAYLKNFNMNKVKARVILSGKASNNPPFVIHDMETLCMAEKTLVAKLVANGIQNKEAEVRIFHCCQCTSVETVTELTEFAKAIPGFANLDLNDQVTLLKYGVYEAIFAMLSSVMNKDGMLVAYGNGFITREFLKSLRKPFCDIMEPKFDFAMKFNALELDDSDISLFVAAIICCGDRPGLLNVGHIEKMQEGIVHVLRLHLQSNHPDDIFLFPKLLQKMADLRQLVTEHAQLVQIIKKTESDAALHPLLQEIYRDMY
Sequence of Retinoic acid receptor alpha (Homo sapiens) (P10276 whole entry, looked up, the tested form may be a part): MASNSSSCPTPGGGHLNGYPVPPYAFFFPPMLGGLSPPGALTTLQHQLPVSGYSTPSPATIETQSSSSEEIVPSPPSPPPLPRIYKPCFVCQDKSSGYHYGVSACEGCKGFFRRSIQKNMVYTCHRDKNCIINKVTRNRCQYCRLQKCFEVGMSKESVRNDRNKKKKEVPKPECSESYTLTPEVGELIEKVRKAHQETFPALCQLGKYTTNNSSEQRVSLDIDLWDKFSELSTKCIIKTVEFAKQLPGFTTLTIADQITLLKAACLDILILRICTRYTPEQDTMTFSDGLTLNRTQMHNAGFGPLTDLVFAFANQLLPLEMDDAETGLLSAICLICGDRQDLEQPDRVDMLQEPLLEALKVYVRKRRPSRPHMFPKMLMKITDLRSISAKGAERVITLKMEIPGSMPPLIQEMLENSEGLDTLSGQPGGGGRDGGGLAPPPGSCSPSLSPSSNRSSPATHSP
Sequence of human Retinoic Acid Receptor gamma (RARg), RARG (gene 5916) (P13631 whole entry, looked up, the tested form may be a part): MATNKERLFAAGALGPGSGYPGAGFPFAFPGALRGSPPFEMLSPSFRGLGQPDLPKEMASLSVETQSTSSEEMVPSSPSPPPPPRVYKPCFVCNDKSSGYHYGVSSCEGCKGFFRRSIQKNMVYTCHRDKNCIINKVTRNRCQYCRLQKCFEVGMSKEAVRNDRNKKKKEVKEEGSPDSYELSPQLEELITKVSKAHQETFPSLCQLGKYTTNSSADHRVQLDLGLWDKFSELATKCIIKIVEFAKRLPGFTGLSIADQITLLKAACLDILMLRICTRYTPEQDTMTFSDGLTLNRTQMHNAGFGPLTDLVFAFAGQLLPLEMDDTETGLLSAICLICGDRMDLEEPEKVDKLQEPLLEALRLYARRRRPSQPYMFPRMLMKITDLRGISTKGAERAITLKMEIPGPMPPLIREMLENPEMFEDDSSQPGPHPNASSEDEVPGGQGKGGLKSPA
Sequence of Myc proto-oncogene protein (Homo sapiens) (P01106 whole entry, looked up): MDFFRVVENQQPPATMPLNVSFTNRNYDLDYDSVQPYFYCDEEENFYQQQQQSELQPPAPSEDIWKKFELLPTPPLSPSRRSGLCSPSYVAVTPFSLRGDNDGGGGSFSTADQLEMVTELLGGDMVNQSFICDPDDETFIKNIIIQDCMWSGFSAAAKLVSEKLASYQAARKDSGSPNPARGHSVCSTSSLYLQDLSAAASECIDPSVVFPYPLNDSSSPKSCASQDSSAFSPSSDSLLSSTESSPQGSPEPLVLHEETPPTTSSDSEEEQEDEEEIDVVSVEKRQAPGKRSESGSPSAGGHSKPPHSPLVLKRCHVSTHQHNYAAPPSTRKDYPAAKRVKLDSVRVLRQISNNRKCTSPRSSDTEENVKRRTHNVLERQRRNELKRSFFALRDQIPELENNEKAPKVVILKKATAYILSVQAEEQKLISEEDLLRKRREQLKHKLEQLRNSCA
Sequence of Cellular tumor antigen p53 (Homo sapiens) (P04637 whole entry, looked up, the tested form may be a part): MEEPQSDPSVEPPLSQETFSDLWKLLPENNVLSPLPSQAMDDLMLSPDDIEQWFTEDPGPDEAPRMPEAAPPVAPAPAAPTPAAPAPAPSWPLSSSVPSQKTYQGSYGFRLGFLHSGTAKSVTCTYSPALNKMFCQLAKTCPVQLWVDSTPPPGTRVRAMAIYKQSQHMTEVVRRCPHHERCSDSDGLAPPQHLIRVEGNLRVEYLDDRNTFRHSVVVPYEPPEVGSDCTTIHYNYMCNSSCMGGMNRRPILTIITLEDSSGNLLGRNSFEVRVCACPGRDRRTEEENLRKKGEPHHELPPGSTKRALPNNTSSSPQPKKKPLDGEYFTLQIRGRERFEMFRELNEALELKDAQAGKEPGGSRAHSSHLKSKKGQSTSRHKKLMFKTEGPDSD
Sequence of human Peroxisome Proliferator-activated Receptor delta (PPARd), PPARD (gene 5467) (Q03181 whole entry, looked up): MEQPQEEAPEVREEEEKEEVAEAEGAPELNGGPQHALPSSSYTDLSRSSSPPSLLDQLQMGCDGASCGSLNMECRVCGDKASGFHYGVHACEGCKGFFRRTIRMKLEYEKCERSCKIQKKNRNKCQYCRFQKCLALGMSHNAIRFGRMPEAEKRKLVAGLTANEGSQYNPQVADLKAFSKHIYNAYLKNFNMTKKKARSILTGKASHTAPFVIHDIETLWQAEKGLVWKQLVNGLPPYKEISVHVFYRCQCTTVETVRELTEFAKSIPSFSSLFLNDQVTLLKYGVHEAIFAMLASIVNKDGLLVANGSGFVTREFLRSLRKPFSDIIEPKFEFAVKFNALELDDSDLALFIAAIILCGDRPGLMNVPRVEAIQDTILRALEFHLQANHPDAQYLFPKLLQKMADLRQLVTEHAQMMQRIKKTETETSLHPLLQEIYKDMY
Sequence of human RAR-related Orphan Receptor beta (RORb), RORB (gene 6096) (Q92753 whole entry, looked up, the tested form may be a part): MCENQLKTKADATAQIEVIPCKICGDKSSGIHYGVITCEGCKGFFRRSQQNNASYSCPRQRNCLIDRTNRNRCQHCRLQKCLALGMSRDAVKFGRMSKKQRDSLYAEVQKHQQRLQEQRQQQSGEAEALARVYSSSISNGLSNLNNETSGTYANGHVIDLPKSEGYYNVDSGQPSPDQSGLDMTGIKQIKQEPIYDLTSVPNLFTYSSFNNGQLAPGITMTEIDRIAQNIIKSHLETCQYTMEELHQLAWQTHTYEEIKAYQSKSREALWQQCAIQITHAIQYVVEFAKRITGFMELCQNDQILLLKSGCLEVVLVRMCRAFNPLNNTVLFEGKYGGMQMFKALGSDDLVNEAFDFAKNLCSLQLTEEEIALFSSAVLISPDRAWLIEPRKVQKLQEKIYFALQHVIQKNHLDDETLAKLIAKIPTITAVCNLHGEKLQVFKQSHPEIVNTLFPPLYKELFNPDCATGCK

C[Si](C)(CCCN)O[Si](C)(C)CCCN
inactive: [1] | [2] | [3] | [4] | [5] | [6] | [7] | [8] | [9]

CCCCCC(C)O (stereo not drawn)
inactive: [1] | [2] | [3] | [4] | [5] | [10] | [11] | [7] | [12]

Cc1ccccc1C
inactive: [1] | [2] | [3] | [4] | [5] | [13] | [11] | [14] | [7] | [8] | [9]

Cn1c([N+](=O)[O-])cnc1COC(N)=O
inactive: [1] | [2] | [3] | [4] | [5] | [6] | [14]

NC(=O)NNC(N)=O
inactive: [1] | [2] | [3] | [4] | [5] | [6] | [14] | [8] | [9]

Cc1cc(C)c(C)cc1C
inactive: [1] | [2] | [3] | [4] | [5] | [10] | [7]

Cc1cnc(NC(=O)C2=C(O)c3ccccc3S(=O)(=O)N2C)s1
active: [7] 40.4 µM
inactive: [1] | [2] | [3] | [4] | [5] | [10] | [11] | [14] | [9] | [12]

Cc1cc(=O)n(-c2ccccc2)n1C
inactive: [1] | [2] | [3] | [4] | [5] | [6] | [8] | [9] | [12]

O=Nc1ccc(O)cc1
inactive: [1] | [2] | [3] | [4] | [5] | [15] | [16] | [17] | [18] | [13] | [19] | [11] | [20]

CC(C)COC(=O)C=Cc1ccccc1
active: [4] 18.4 µM | [8] 29.4 µM
inactive: [1] | [2] | [3] | [5] | [13] | [10]
